Measurements published in PubChem BioAssay (EPA / NIEHS).
Values joined by “and” are separate entries in the source; they are usually repeats but may differ in a detail not shown here. Identical values can stand only once. Inconclusive results are not listed. The source holds several records for some structures; these can differ, active in one and inactive in another. Active and inactive are the calls of the source. The calls were made as follows, unless noted: active = hit-call score of the fitted dose curve at least 0.9, where 1 is the maximum; inactive = score below 0.9.

Key:
[1] = BSK_BT_PBMCCytotoxicity: PBMC Cytotoxicity Assessment in the BioMAP Diversity Plus: BT Assay (AID 2284225); settings: primary human B cells with PBMC;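 also: PBMC viability measured by Alamar Blue dye reduction fluorescence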
Method in brief: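 Viability by Alamar Blue reduction (6 h, ex/em 546/580 nm) after 90 h culture of SEB/TSST-1-activated PBMC (20 ng/mL each) given compound 1 h before activation. DMSO served as baseline for curve fitting.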

[2] = read-out: Secreted IgG (sIgG), gene 3500; test: BSK_BT_sIgG: BioMAP Diversity Plus: BT Assay for Secreted IgG (sIgG) Biomarker Activity (AID 2284226); settings: primary human B cells with PBMC
Method in brief: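 Cells (B cells with peripheral blood mononuclear cells) are dosed, cultured 24 h, then supernatant IgG is measured by ELISA. DMSO serves as negative control; curves are fitted for signal increase.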

[3] = BSK_BT_Bcell_Proliferation: Viability Assessment in the BioMAP Diversity Plus: BT Assay for B cell Proliferation (AID 2284227); settings: primary human B cells with PBMC
Method in brief: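 Using a human primary B cell–PBMC co-culture, the assay measures total protein by sulforhodamine B absorbance as a gauge of proliferation after 72 h. Analysis followed the positive fitting direction with DMSO as baseline.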

[4] = read-out: Interleukin 6 (IL6), IL6 (gene 3569); test: BSK_BT_xIL6: BioMAP Diversity Plus: BT Assay for Interleukin 6 (IL6) Biomarker Activity (AID 2284228); settings: primary human B cells with PBMC
Method in brief: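 Secreted IL-6 in the primary human B cell plus PBMC system, measured by Luminex at 24 h post-chemical, DMSO as baseline. Alamar Blue viability: 75,000 cells/well, chemical 1 h before SEB/TSST-1 (20 ng/mL each), 90 h, then 6 h dye.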

[5] = read-out: Tumor necrosis factor (Homo sapiens) (UniProt P01375); test: BSK_BT_xTNFa: BioMAP Diversity Plus: BT Assay for Tumor necrosis factor alpha (TNF-alpha) Biomarker Activity (AID 2284230); settings: primary human B cells with PBMC
Method in brief: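 Endpoint derived in the positive direction versus DMSO vehicle. Cells: B cells together with PBMC, exposed 24 h before TNF-alpha in the medium was read on the Luminex xMAP platform.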

[6] = CCTE_Mundy_HCI_Cortical_Synap_Neur_Matur_NeuriteSpotCountPerNeuriteLength: CCTE's Synaptogenesis and Neurite Maturation Assay in rat cortical cells for Neurite Spot Count per Neurite Length, Mundy Lab (AID 2284210)
Method in brief: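 Neurite-associated synapse density (synaptophysin puncta per unit neurite length) is measured by fluorescence high-content imaging in rat cortical cultures treated from DIV 7 and fixed at DIV 12, with DMSO as negative control.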

[7] = CCTE_Mundy_HCI_Cortical_Synap_Neur_Matur_BPCount: CCTE's Synaptogenesis and Neurite Maturation Assay in rat cortical cells for Branch Point Count, Mundy Lab (AID 2284211)
Method in brief: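 HCI read-out of branch points from MAP2/synaptophysin/Hoechst immunofluorescence; rat cortical cultures, AraC DIV 5, dosing DIV 7, fixed DIV 12; fit in positive direction vs DMSO baseline.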

[8] = CCTE_Mundy_HCI_Cortical_NOG_NeuriteCount: CCTE's Neurite Outgrowth Assay in rat cortical cells for Neurite Count, Mundy Lab (AID 2284212);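 also: cells fixed about two days after chemical exposure began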
Method in brief: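 Rat cortical primary cells; compound added 2 h post-plating, 1/10 dilution of working solution. Anti-betaIII-tubulin/AF488 ICC; ArrayScan neurite count vs DMSO.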

[9] = CCTE_Mundy_HCI_Cortical_NOG_NeuriteLength: CCTE's Neurite Outgrowth Assay in rat cortical cells for Neurite Length, Mundy Lab (AID 2284213);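 as to AC50: neurites imaged about 48 to 50 h after chemical exposure began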
Method in brief: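 First, rat primary cortical cells were plated and, 2 h later, given test chemical as a 1/10 dilution. Finally, βIII-tubulin immunostaining enabled automated imaging of neurite length.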

[10] = CCTE_Mundy_HCI_Cortical_Synap_Neur_Matur_NeuriteLength: CCTE's Synaptogenesis and Neurite Maturation Assay in rat cortical cells for Neurite Length, Mundy Lab (AID 2284214)
Method in brief: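 Cultures of rat primary cortical cells received chemical at DIV 7 and were fixed at DIV 12, after glial arrest with AraC at DIV 5. Neurite length was measured by automated imaging of MAP2 immunofluorescence.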

[11] = CCTE_Mundy_HCI_Cortical_Synap_Neur_Matur_NeuriteSpotCountPerNeuron: CCTE's Synaptogenesis and Neurite Maturation Assay in rat cortical cells for Neurite Spot Count per Neuron Count, Mundy Lab (AID 2284215)
Method in brief: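 High-content imaging counts synaptophysin puncta along MAP2-labelled neurites per neuron after chemical exposure of rat cortical cells from DIV 7 to termination at DIV 12 (AraC added DIV 5). Loss of signal relative to DMSO.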

[12] = CCTE_Mundy_HCI_Cortical_Synap_Neur_Matur_SynapseCount: CCTE's Synaptogenesis and Neurite Maturation Assay in rat cortical cells for Synapse Count, Mundy Lab (AID 2284218)
Method in brief: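 Cells were plated, allowed 2 hr to attach, treated with AraC at DIV 5, then exposed to chemicals from DIV 7 until DIV 12. After fixation and MAP2/synaptophysin immunolabelling, synapses per neuron were quantified by automated imaging against DMSO.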

[13] = CCTE_Mundy_HCI_hN2_NOG_NeuriteCount: CCTE's Neurite Outgrowth Assay in human hN2 cells for Neurite Count, Mundy Lab (AID 2284219; active = hit-call score of the fitted dose curve at least 0.9, where 1 is the maximum)
Method in brief: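 In this morphology assay, hNP1-derived neurons received test chemical 2 h post-plating and were fixed two days later in warm paraformaldehyde/sucrose containing Hoechst 33342. Neurites, labelled by rabbit anti-βIII-tubulin (1:800) and Alexa Fluor-488 (1:500), were counted automatically.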

[14] = CCTE_Mundy_HCI_hN2_NOG_NeuriteLength: CCTE's Neurite Outgrowth Assay in human hN2 cells for Neurite Length, Mundy Lab (AID 2284220; active = hit-call score of the fitted dose curve at least 0.9, where 1 is the maximum)
Method in brief: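 Using βIII-tubulin immunofluorescence and Hoechst nuclear counterstain, this component quantifies neurite length in hNP1-derived neurons.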

[15] = CCTE_Mundy_HCI_hN2_NOG_NeuronCount: CCTE's Neurite Outgrowth Assay in human hN2 cells for Neuron Count, Mundy Lab (AID 2284221; active = hit-call score of the fitted dose curve at least 0.9, where 1 is the maximum)
Method in brief: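 Read-out is the number of betaIII-tubulin-positive neurons imaged by automated high-content analysis, with DMSO as negative control.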

[16] = CCTE_Mundy_HCI_Cortical_Synap_Neur_Matur_NeuriteCount: CCTE's Synaptogenesis and Neurite Maturation Assay in rat cortical cells for Neurite Count, Mundy Lab (AID 2284222)
Method in brief: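 In this multiplexed morphology readout, rat primary cortical neurons are fixed at DIV 12 following dosing at DIV 7 and stained for MAP2, synaptophysin and nuclei. High-content image analysis yields neurite count.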

[17] = CCTE_Mundy_HCI_Cortical_Synap_Neur_Matur_CellBodySpotCount: CCTE's Synaptogenesis and Neurite Maturation Assay in rat cortical cells for Cell Body Spot Count, Mundy Lab (AID 2284223)
Method in brief: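 High-content imaging counts synaptophysin puncta on neuronal cell bodies per neuron after MAP2/synaptophysin immunostaining. Rat primary cortical cells, glia arrested with AraC at DIV 5, were exposed DIV 7–12; signal decrease measured against DMSO.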

[18] = CCTE_Mundy_HCI_hNP1_Pro_ResponderAvgInten: CCTE's Proliferation Assay in human neuroprogenitor cells, Mundy Lab (AID 2284224; active = hit-call score of the fitted dose curve at least 0.9, where 1 is the maximum;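 also: human neural progenitor cells hNP1 derived from WA09 embryonic stem cells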)
Method in brief: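 Human neuroprogenitors (hNP1, WA09 lineage) receive test chemical after 40 to 44 hours of attachment. A four-hour BrdU pulse begins twenty hours later, followed by fixation and high content imaging; signal is referenced to DMSO controls.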

[19] = IUF_NPC1_viability_72hr: Viability Assessment at 72 hours in the Leibniz Research Institute for Environmental Medicine (IUF) Neural Progenitor Cell Proliferation Assay (NPC1) (AID 2284209)
Method in brief: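 Spheres of primary human neural progenitors were plated singly in proliferation medium and treated for 72 h. Mitochondrial reduction of resazurin was then measured by fluorescence and analysed against DMSO controls.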

[20] = TAMU_PeakParms_SingleDonor1434_Chronotropy: Texas A&M University (TAMU) 1.5-hr Human Induced Pluripotent Stem Cell (iPSC)-derived Cardiomyocytes Calcium (Ca+2) Flux Assay for Cardiotoxicity: Chronotropy (changes in peak frequency) (AID 2284217); settings: actives raise or lower the signal
Method in brief: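 Using fluorescent Ca2+ flux, average beats per second are measured in human iPSC-derived cardiomyocytes treated 90 min (0.5% DMSO vehicle, 0.2–100 uM). Non-beating data points are removed; activity is modeled in both directions relative to DMSO controls.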

Measured: AC50

Sequence of Tumor necrosis factor (Homo sapiens) (P01375 whole entry, looked up): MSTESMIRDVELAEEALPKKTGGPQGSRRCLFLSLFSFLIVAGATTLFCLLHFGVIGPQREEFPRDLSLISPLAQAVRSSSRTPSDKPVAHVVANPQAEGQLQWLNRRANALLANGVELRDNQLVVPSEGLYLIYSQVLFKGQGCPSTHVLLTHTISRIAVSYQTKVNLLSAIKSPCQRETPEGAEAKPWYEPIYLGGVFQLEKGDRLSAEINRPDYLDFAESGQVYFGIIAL

O=C(O)C(F)(F)C(F)(F)C(F)(F)C(F)(F)C(F)(F)F
inactive: [1] | [2] | [3] | [4] | [5]

NS(=O)(=O)C(F)(F)C(F)(F)C(F)(F)C(F)(F)C(F)(F)C(F)(F)C(F)(F)C(F)(F)F
inactive: [1] | [3]
active: [2] 23.8 µM and 45.3 µM | [4] 44.5 µM and 43.1 µM | [5] 46.3 µM and 25 µM

O=C(O)C(F)(F)C(F)(F)C(F)(F)C(F)(F)C(F)(F)C(F)(F)C(F)(F)C(F)(F)C(F)(F)F
inactive: [1] | [2] | [3] | [4] | [5]
active: [1] 5.95 µM | [3] 20.4 µM

ClC1=C(Cl)[C@]2(Cl)[C@@H]3[C@@H](Cl)[C@H]4O[C@H]4[C@@H]3C1(Cl)C2(Cl)Cl
inactive: [6] | [16]
active: [7] 3.36 µM | [8] 16.6 µM | [9] 16 µM | [10] 4.05 µM | [11] 8.58 µM | [12] 9.03 µM | [13] 13.2 µM | [14] 13.1 µM | [15] 5.59 µM | [17] 9.92 µM | [18] 15.8 µM

CCOP(=S)(OCC)SCSC(C)(C)C
active: [6] 23 µM | [7] 80.7 µM and 23.2 µM | [9] 91 µM and 79.2 µM | [10] 81.5 µM and 17.5 µM | [11] 81 µM and 22.9 µM | [12] 79.7 µM and 22.9 µM | [16] 22.5 µM | [17] 22.9 µM
inactive: [19] | [6] | [13] | [14] | [15] | [16] | [17] | [18]

C=CC(N)=O
inactive: [19] | [6] | [7] | [8] | [9] | [10] | [11] | [20] | [12] | [13] | [14] | [15] | [16] | [17]

ClC1=C(Cl)[C@]2(Cl)[C@@H]3[C@@H]4C[C@@H]([C@H]5O[C@@H]45)[C@@H]3[C@@]1(Cl)C2(Cl)Cl
active: [6] 25.5 µM | [9] 8.83 µM | [10] 12.8 µM | [11] 13 µM | [20] 4.73 µM | [12] 13.2 µM | [15] 50 µM | [17] 24 µM | [18] 25.2 µM
inactive: [14]
